# Test results as given in the supplement of paper PMC9262897, “Low-cost anti-mycobacterial drug discovery using engineered E. coli” (Nature Communications, 2022).
# Structures can show the parent of a compound that is named as a salt. ± gives the standard deviation of the averaged measurements.
# Key:
# Assay in all cases: growth (OD600 after 10 h); higher = more growth (less inhibition)
# [1] = tested on: E. coli TESEC Alr+ wild-type control; conditions: compound 0.1 mM; raw OD600 reference: median of DMSO wells 0.241, cell-free background 0.041
# Experimental: (§1)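 TESEC Mtb Alr E. coli, or the Alr+ wild-type control, in 384-well plates with Prestwick library compounds at 0.1 mM and 1% DMSO, across arabinose induction levels of 1E3 to 1E7 nM. Growth is read as OD600 after 10 h at 37 °C in triplicate biological replicates.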
# E. coli TESEC Mtb Alr [2] = conditions: compound 0.1 mM
# Experimental: as §1
# E. coli TESEC Mtb Asd = conditions: compound 0.1 mM
# Experimental: (§2)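 TESEC E. coli strains in which the native enzyme is deleted and replaced by arabinose-inducible Mtb Asd, DapB, CysH or TrpD, each grown in its selective medium. Strains were screened against the Prestwick library at 0.1 mM and 1% DMSO in 384-well format at low and high arabinose induction. Growth is read as OD600 after 10 h in triplicate.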
# E. coli TESEC Mtb DapB = conditions: compound 0.1 mM
# Experimental: as §2
# [3] = tested on: E. coli TESEC Alr+ wild-type control; conditions: compound 0.1 mM; raw OD600 reference: median of DMSO wells 0.49, cell-free background 0.052
# Experimental: (§3)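 TESEC Mtb Alr E. coli (ΔaraC ΔtolC ΔentC Δalr ΔdadX, arabinose-inducible Mtb Alr) or the Alr+ wild-type control strain, grown in defined M9-fructose medium without D-alanine in 96-well plates with Prestwick library compounds at 0.1 mM and 1% DMSO. Low Alr induction is 0.1 µM arabinose and high induction is 10 mM arabinose.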
# E. coli TESEC Mtb Alr [4] = conditions: compound 0.1 mM; remark: listed apart in the source
# Experimental: as §3
# [5] = arabinose 1000 nM, raw OD600 reference: median of DMSO wells 0.294, cell-free background 0.041
# [6] = arabinose 10000 nM, raw OD600 reference: median of DMSO wells 0.264, cell-free background 0.041
# [7] = arabinose 100000 nM, raw OD600 reference: median of DMSO wells 0.201, cell-free background 0.041
# [8] = arabinose 1000000 nM, raw OD600 reference: median of DMSO wells 0.193, cell-free background 0.041
# [9] = arabinose 10000000 nM, raw OD600 reference: median of DMSO wells 0.146, cell-free background 0.041
# [10] = arabinose induction (level): High, raw OD600 reference: median of DMSO wells 0.331, cell-free background 0.041
# [11] = arabinose induction (level): Low, raw OD600 reference: median of DMSO wells 0.417, cell-free background 0.041
# [12] = arabinose induction (level): High, raw OD600 reference: median of DMSO wells […], cell-free background 0.041
# [13] = arabinose induction (level): Low, raw OD600 reference: median of DMSO wells 0.227, cell-free background 0.041
# [14] = arabinose 100 nM, raw OD600 reference: median of DMSO wells 0.413, cell-free background 0.052
# [15] = arabinose 10000000 nM, raw OD600 reference: median of DMSO wells […], cell-free background 0.052
Structure (SMILES),growth [1],growth (E. coli TESEC Mtb Alr [2]; [5]),growth (E. coli TESEC Mtb Alr [2]; [6]),growth (E. coli TESEC Mtb Alr [2]; [7]),growth (E. coli TESEC Mtb Alr [2]; [8]),growth (E. coli TESEC Mtb Alr [2]; [9]),growth (E. coli TESEC Mtb Asd; [10]),growth (E. coli TESEC Mtb Asd; [11]),growth (E. coli TESEC Mtb DapB; [12]),growth (E. coli TESEC Mtb DapB; [13]),growth [3],growth (E. coli TESEC Mtb Alr [4]; [14]),growth (E. coli TESEC Mtb Alr [4]; [15])
CC(C)c1nc(CN(C)C(=O)N[C@H](C(=O)N[C@@H](Cc2ccccc2)C[C@H](O)[C@H](Cc2ccccc2)NC(=O)OCc2cncs2)C(C)C)cs1 [Ritonavir],0.166 ± 0.0093,0.216 ± 0.015,0.221 ± 0.025,0.217 ± 0.012,0.114 ± 0.0092,0.159 ± 0.0028,0.245 ± 0.0089,0.15 ± 0.008,0.192 ± 0.013,0.25 ± 0.0048,0.362 ± 0.01,–,–
Cc1c(O)cccc1C(=O)N[C@@H](CSc1ccccc1)[C@H](O)CN1C[C@H]2CCCC[C@H]2C[C@H]1C(=O)NC(C)(C)C [Nelfinavir mesylate],0.279 ± 0.06,0.329 ± 0.0095,0.284 ± 0.031,0.323 ± 0.062,0.148 ± 0.0082,0.276 ± 0.041,0.215 ± 0.019,0.275 ± 0.015,0.197 ± 0.077,0.23 ± 0.086,0.509 ± 0.09,–,–
CC[C@H]1OC(=O)[C@H](C)[C@@H](O[C@H]2C[C@@](C)(OC)[C@@H](O)[C@H](C)O2)[C@H](C)[C@@H](O[C@@H]2O[C@H](C)C[C@H](N(C)C)[C@H]2O)[C@](C)(O)C[C@@H](C)/C(=N\OCOCCOC)[C@H](C)[C@@H](O)[C@]1(C)O [Roxithromycin],0.0423 ± 0.0011,0.0412 ± 0.00062,0.04067 ± 0.00015,0.0421 ± 0.0001,0.04023 ± 0.00015,0.0439 ± 0.002,0.0582 ± 0.0066,0.205 ± 0.25,0.0507 ± 0.0027,0.0505 ± 0.00097,0.05257 ± 0.00029,0.0564 ± 0.0015,0.0513 ± 0.00036
Cc1cc(=O)oc2cc(O)ccc12 [Hymecromone],0.227 ± 0.0065,0.286 ± 0.024,0.25 ± 0.0054,0.177 ± 0.012,0.182 ± 0.0058,0.148 ± 0.0076,0.317 ± 0.033,0.411 ± 0.013,0.198 ± 0.0059,0.208 ± 0.032,0.631 ± 0.01,0.406 ± 0.017,0.355 ± 0.0061
COCCOC(=O)C1=C(C)NC(C)=C(C(=O)OC/C=C/c2ccccc2)C1c1cccc([N+](=O)[O-])c1 (configuration not stated) [Cilnidipine],0.275 ± 0.0065,0.333 ± 0.0093,0.304 ± 0.028,0.195 ± 0.022,0.14 ± 0.015,0.164 ± 0.0066,0.187 ± 0.016,0.319 ± 0.026,0.169 ± 0.0093,0.21 ± 0.025,0.518 ± 0.028,0.457 ± 0.0093,0.253 ± 0.026
CC(C)NCC(O)c1ccc(NS(C)(=O)=O)cc1 (configuration not stated) [Sotalol hydrochloride],0.163 ± 0.0095,0.206 ± 0.0064,0.254 ± 0.0096,0.173 ± 0.025,0.138 ± 0.0027,0.142 ± 0.0089,0.242 ± 0.084,0.377 ± 0.056,0.181 ± 0.016,0.221 ± 0.016,0.433 ± 0.0053,0.402 ± 0.012,0.359 ± 0.025
CCCCNc1ccc(C(=O)OCCN(C)C)cc1,0.208 ± 0.0034,0.273 ± 0.006,0.255 ± 0.003,0.186 ± 0.0077,0.166 ± 0.0023,0.146 ± 0.0066,0.266 ± 0.033,0.354 ± 0.021,0.174 ± 0.019,0.186 ± 0.0082,0.468 ± 0.0089,0.396 ± 0.019,0.346 ± 0.018
O=c1oc2ccccc2c(O)c1Cc1c(O)c2ccccc2oc1=O [Dicumarol],0.178 ± 0.001,0.159 ± 0.0018,0.1609 ± 0.0012,0.149 ± 0.0042,0.0997 ± 0.0013,0.126 ± 0.0032,0.289 ± 0.049,0.262 ± 0.049,0.18 ± 0.014,0.199 ± 0.046,0.191 ± 0.025,0.128 ± 0.022,0.0655 ± 0.0074
Cc1cc(CC(=O)O)n(C)c1C(=O)c1ccc(Cl)cc1 [Zomepirac sodium salt],0.22 ± 0.0032,0.261 ± 0.022,0.239 ± 0.0082,0.16 ± 0.0043,0.1938 ± 0.0017,0.121 ± 0.0027,0.473 ± 0.13,0.295 ± 0.069,0.187 ± 0.0096,0.247 ± 0.038,0.476 ± 0.083,0.392 ± 0.014,0.3428 ± 0.0013
COc1ccc2c(c1)C(=O)N(CCc1ccc(S(=O)(=O)NC(=O)NC3CCCCC3)cc1)C(=O)C2(C)C [Gliquidone],0.06 ± 0.018,0.0483 ± 0.0024,0.04083 ± 0.00021,0.0728 ± 0.0039,0.0491 ± 0.00068,0.119 ± 0.0032,0.126 ± 0.027,0.0965 ± 0.065,0.157 ± 0.015,0.173 ± 0.0091,0.0675 ± 0.001,0.108 ± 0.046,0.116 ± 0.0081
C=CC1=C(C(=O)O)N2C(=O)[C@@H](NC(=O)/C(=N\O)c3csc(N)n3)[C@H]2SC1 [Cefdinir],0.0391 ± 0.00064,0.0401 ± 0.0026,0.0401 ± 0.00087,0.038 ± 0.0008,0.0415 ± 0.0031,0.0408 ± 0.0009,0.0771 ± 0.0071,0.0475 ± 0.00091,0.0548 ± 0.003,0.0595 ± 0.015,0.0483 ± 0.0014,0.0463 ± 0.00075,0.0569 ± 0.0017
O=C1CN(/N=C/c2ccc(-c3ccc([N+](=O)[O-])cc3)o2)C(=O)N1 [Dantrolene sodium salt],0.2259 ± 0.00093,0.263 ± 0.0054,0.184 ± 0.003,0.143 ± 0.007,0.105 ± 0.0026,0.131 ± 0.0074,0.167 ± 0.014,0.258 ± 0.013,0.192 ± 0.016,0.231 ± 0.072,0.446 ± 0.023,0.319 ± 0.1,0.187 ± 0.033
CC(C)(C)NC(=O)[C@@H]1CN(Cc2cccnc2)CCN1C[C@@H](O)C[C@@H](Cc1ccccc1)C(=O)N[C@H]1c2ccccc2C[C@H]1O [Indinavir sulfate],0.2105 ± 0.00051,0.293 ± 0.014,0.241 ± 0.0041,0.221 ± 0.02,0.149 ± 0.0054,0.139 ± 0.004,0.239 ± 0.05,0.403 ± 0.025,0.216 ± 0.0067,0.286 ± 0.022,0.558 ± 0.12,0.422 ± 0.014,0.281 ± 0.01
Cc1cc(C(C)(C)CC(C)(C)C)ccc1OCCOCC[N+](C)(C)Cc1ccccc1 [Methyl benzethonium chloride],0.0446 ± 0.0012,0.0483 ± 0.0025,0.0504 ± 0.002,0.0489 ± 0.00059,0.04487 ± 0.00031,0.04963 ± 0.00035,0.0532 ± 0.001,0.0608 ± 0.0092,0.0545 ± 0.0014,0.0542 ± 0.00078,0.0474 ± 0.00066,0.0556 ± 0.0023,0.0529 ± 0.0018
C[C@@H]1C[C@H]2[C@@H]3CCC4=CC(=O)C=C[C@]4(C)[C@@]3(Cl)[C@@H](O)C[C@]2(C)[C@@]1(OC(=O)c1ccco1)C(=O)CCl [Mometasone furoate],0.203 ± 0.0057,0.259 ± 0.031,0.223 ± 0.011,0.161 ± 0.0059,0.0878 ± 0.0027,0.152 ± 0.013,0.198 ± 0.049,0.329 ± 0.082,0.297 ± 0.12,0.212 ± 0.06,0.498 ± 0.036,0.415 ± 0.013,0.244 ± 0.0054
CCOC(=O)OC(C)OC1=C(C(=O)Nc2ccccn2)N(C)S(=O)(=O)c2ccccc21 (configuration not stated) [Ampiroxicam],0.228 ± 0.015,0.27 ± 0.0052,0.255 ± 0.0083,0.183 ± 0.018,0.165 ± 0.007,0.157 ± 0.0076,0.237 ± 0.034,0.339 ± 0.033,0.206 ± 0.024,0.266 ± 0.048,0.582 ± 0.1,0.415 ± 0.01,0.293 ± 0.019
Nc1ccc(S(=O)(=O)c2ccc(N)cc2)cc1 [Dapsone],0.256 ± 0.0028,0.282 ± 0.019,0.23 ± 0.0077,0.227 ± 0.019,0.1616 ± 0.0011,0.141 ± 0.0065,0.433 ± 0.092,0.339 ± 0.012,0.214 ± 0.0025,0.25 ± 0.058,0.491 ± 0.054,0.422 ± 0.01,0.367 ± 0.018
